Laboratory results published in PubChem BioAssay (NCATS).
Where “and” joins values, the source holds several entries; their conditions need not be identical. Equal entries are not always repeated. Inconclusive results are not listed. Values without a mark were called inactive. Calls of active or inactive are those of the source. Calls follow the shape of the dose curve; as a rule, active = well fitted curve in the direction sought with a large enough effect; inconclusive = small, poorly fitted or top-dose-only effect, or another doubt; inactive = no such curve, though single readings can be large; an effect the other way counts as inactive or inconclusive.

Experiments:
[1] = target: Cellular tumor antigen p53 (Homo sapiens) (UniProt P04637); assay: Primary qHTS for small molecule compounds that upregulate eGFP-tagged delta133p53alpha (in N-terminal) cells. (AID 2060322); settings: NCI-H358 eGFP-delta133p53alpha fluorescence, 24 h; activation: hits give high values; also: nearly all actives have a fitted effect of over 75% in size; also: potency is read from the fitted curve at half-maximal effect;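 as to activation: cells pre-induced with doxycycline then dosed without doxycycline; series mostly up to about 56 µM; 0% = DMSO vehicle and 100% = reference activator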
Summary of the method: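 NCI-H358 cells pre-induced 24 h with 10 ng/ml doxycycline for eGFP-delta133p53alpha, plated dox-free and exposed 24 h at 37C to titrated compounds. Fixed, Hoechst-stained; gated GFP peak intensity by laser scanning cytometry, normalized to DMSO (0%) and 57.5 uM 5-azacytidine (100%).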

[2] = target: Aldehyde dehydrogenase, mitochondrial (Homo sapiens) (UniProt P05091); assay: qHTS for Inhibitors of the Aldehyde Dehydrogenase Family (ALDH2) Primary screen (AID 2061308);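 also: plate controls were vehicle for no effect and reference inhibitor for full effect; nearly all actives have a fitted effect of over 55% in size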
[3] = target: Retinaldehyde dehydrogenase 3 (Homo sapiens) (UniProt P47895); assay: qHTS for Inhibitors of the Aldehyde Dehydrogenase Family (ALDH1A3) Primary screen (AID 2061315);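 also: plate controls were DMSO vehicle for no effect and reference inhibitor for full effect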
[4] = BET inhibitor-based combinations targeting novel dependencies in MECOM-rearranged (r) AML: OCI-AML3 cell line (AID 2202232); settings: Potency: OCI-AML3 viability; also: nearly all actives have a fitted effect of over 35% in size; also: potency is read from the fitted curve at half-maximal effect
Summary of the method: (§1)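 Viability of cells (500 per well) is scored by luminescent CellTiter-Glo at 48 hr post-dosing. Eleven-point titrations are normalized to DMSO and empty controls and reduced to AUC values.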

[5] = BET inhibitor-based combinations targeting novel dependencies in MECOM-rearranged (r) AML: MV-4-11 cell line (AID 2202233); also: nearly all actives have a fitted effect of over 45% in size; also: potency is read from the fitted curve at half-maximal effect
Summary of the method: (§2)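 Using pin-tool transfer, drugs were added in 11 doses to cells (500/well), incubated 48 hr, and assessed with CellTiter-Glo. Z-AUC is a mean-centring transformation applied separately to each screened line.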

[6] = BET inhibitor-based combinations targeting novel dependencies in MECOM-rearranged (r) AML: HNT-34 cell line (AID 2202234); also: nearly all actives have a fitted effect of over 35% in size; also: potency is read from the fitted curve at half-maximal effect
Summary of the method: as §2

[7] = BET inhibitor-based combinations targeting novel dependencies in MECOM-rearranged (r) AML: UCSD-AML1 cell line (AID 2202235); also: nearly all actives have a fitted effect of over 40% in size; also: potency is read from the fitted curve at half-maximal effect
Summary of the method: as §2

[8] = BET inhibitor-based combinations targeting novel dependencies in MECOM-rearranged (r) AML: AML-191 cell line (AID 2202236; also: nearly all actives have a fitted effect of over 35% in size; also: potency is read from the fitted curve at half-maximal effect)
Summary of the method: as §1

[9] = BET inhibitor-based combinations targeting novel dependencies in MECOM-rearranged (r) AML: AML-194 cell line (AID 2202237; also: nearly all actives have a fitted effect of over 40% in size; also: potency is read from the fitted curve at half-maximal effect)
Summary of the method: as §1

[10] = BET inhibitor-based combinations targeting novel dependencies in MECOM-rearranged (r) AML: SET-2 cell line (AID 2202231); settings: SET-2 AML cells viability, CellTiter-Glo luminescence, 48 h; viability: hits give low values, concentration not given here; also: nearly all actives have a fitted effect of over 35% in size; also: potency is read from the fitted curve at half-maximal effect;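 as to viability: plate controls were DMSO treated cells for no effect and wells without cells for full effect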
Summary of the method: as §1

Sequence of Cellular tumor antigen p53 (Homo sapiens) (P04637 whole entry, looked up): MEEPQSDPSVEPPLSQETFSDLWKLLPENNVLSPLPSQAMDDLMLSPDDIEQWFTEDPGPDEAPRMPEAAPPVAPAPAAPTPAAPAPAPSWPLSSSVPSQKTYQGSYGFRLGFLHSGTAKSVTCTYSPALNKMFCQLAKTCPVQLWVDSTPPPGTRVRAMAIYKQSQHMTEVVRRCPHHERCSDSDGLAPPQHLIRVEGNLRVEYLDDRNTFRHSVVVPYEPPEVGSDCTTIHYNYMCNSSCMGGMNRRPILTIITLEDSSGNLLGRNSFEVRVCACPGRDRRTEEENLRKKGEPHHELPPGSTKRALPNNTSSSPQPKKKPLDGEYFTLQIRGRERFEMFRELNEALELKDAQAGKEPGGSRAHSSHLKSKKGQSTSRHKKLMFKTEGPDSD

Question: Which activation [1] does the source give for `CC1=C(C(=O)Nc2cc3cn[nH]c3cc2F)C(c2ccc(Cl)cc2F)N=C(c2ccnc(Cl)c2)N1` (stereo not drawn) here?
Answer: -24.2% and 5.36%

Question: And the Potency [2]?
Answer: inactive

Question: And the Potency [3]?
Answer: inactive

Question: And the Potency [4]?
Answer: 16.6 µM (active)

Question: What about the Potency [5] of the same molecule?
Answer: 5.9 µM (active)

Question: Which activation [1] does the source give for `Cc1cc(Nc2cc(N3CCN(C)CC3)nc(Sc3ccc(NC(=O)C4CC4)cc3)n2)n[nH]1` here?
Answer: 60.2%

Question: And the Potency [2]?
Answer: inactive

Question: And the Potency [3]?
Answer: inactive

Question: And the Potency [4]?
Answer: 0.662 µM (active)

Question: And the Potency [5]?
Answer: 0.132 µM (active)

Question: And the Potency [6]?
Answer: 0.235 µM (active)

Question: And the Potency [7]?
Answer: 4.68 µM (active)

Question: What about the Potency [8] of the same molecule?
Answer: 0.662 µM (active)

Question: What about the Potency [9] of the same molecule?
Answer: 0.934 µM (active)

Question: With `Cc1ccc(C(=O)Nc2cccc(C(F)(F)F)c2)cc1-c1ccc2nc(NCCN3CCOCC3)ncc2c1` as the molecule, how does the Potency [1] read?
Answer: 26.9 µM (active)

Question: And the Potency [2]?
Answer: inactive

Question: What about the Potency [3] of the same molecule?
Answer: inactive

Question: What about the Potency [4] of the same molecule?
Answer: 0.525 µM (active)

Question: And the Potency [5]?
Answer: 2.35 µM (active)

Question: And the Potency [6]?
Answer: 0.0934 µM (active)

Question: And the Potency [7]?
Answer: 3.32 µM (active)

Question: What about the Potency [8] of the same molecule?
Answer: 2.63 µM (active)

Question: And the Potency [9]?
Answer: 3.32 µM (active)

Question: What does the source list for `COc1cccc(OCCCN)c1-c1cc(Nc2cnc(C#N)cn2)n[nH]1`?
Answer: Potency [1]: 26.9 µM (active); Potency [2]: inactive; Potency [3]: inactive; Potency [10]: 0.059 µM (active); Potency [7]: 0.0093 µM (active); Potency [8]: 0.0235 µM (active)

Question: For `COc1nc(-c2ccc3c(c2)OCO3)n(-c2ccc(NC(=O)CSc3ccccc3)cc2)n1`, which activation [1] is on record?
Answer: 2.57% and -11.7%

Question: And the Potency [2]?
Answer: inactive

Question: What about the Potency [3] of the same molecule?
Answer: inactive

Question: What about the viability [10] of the same molecule?
Answer: 97.5%

Question: What about the Potency [7] of the same molecule?
Answer: inactive

Question: And the Potency [8]?
Answer: inactive

Question: And the Potency [9]?
Answer: inactive

Question: For `Fc1ccc(-c2nc(-c3ccccc3F)[nH]c2-c2ccncc2)cc1`, which activation [1] is on record?
Answer: 17%

Question: And the Potency [2]?
Answer: inactive

Question: And the Potency [3]?
Answer: inactive

Question: And the Potency [4]?
Answer: inactive

Question: And the Potency [5]?
Answer: inactive

Question: What about the Potency [6] of the same molecule?
Answer: inactive

Question: What about the Potency [7] of the same molecule?
Answer: 4.17 µM (active)

Question: And the Potency [8]?
Answer: inactive

Question: What about the Potency [9] of the same molecule?
Answer: inactive

Question: Which Potency [1] does the source give for `CCCCCN(CCC12CC3CC(CC(C3)C1)C2)C(=O)NCCCc1ccncc1` here?
Answer: 23.9 µM (active)

Question: What about the Potency [2] of the same molecule?
Answer: inactive

Question: What about the Potency [3] of the same molecule?
Answer: inactive

Question: What about the Potency [4] of the same molecule?
Answer: 18.6 µM (active)

Question: And the Potency [5]?
Answer: 13.2 µM (active)

Question: What about the Potency [6] of the same molecule?
Answer: 16.6 µM (active)

Question: And the Potency [7]?
Answer: 14.8 µM (active)

Question: What about the Potency [8] of the same molecule?
Answer: 20.9 µM (active)

Question: And the Potency [9]?
Answer: 18.6 µM (active)

Question: For `O=C(NCC(=O)N1CCCC1)Nc1ccc2cnccc2c1`, which activation [1] is on record?
Answer: 7.14%

Question: What about the Potency [2] of the same molecule?
Answer: inactive

Question: And the Potency [3]?
Answer: inactive

Question: What about the viability [10] of the same molecule?
Answer: 109%

Question: And the Potency [6]?
Answer: inactive

Question: And the Potency [7]?
Answer: inactive

Question: And the Potency [8]?
Answer: inactive

Question: What about the Potency [9] of the same molecule?
Answer: inactive

Question: With `CCCC(CCC)C(=O)Nc1ccn([C@@H]2O[C@H](CO)[C@@H](O)C2(F)F)c(=O)n1` as the molecule, how does the activation [1] read?
Answer: -16.2%

Question: And the Potency [2]?
Answer: inactive

Question: And the Potency [3]?
Answer: inactive

Question: And the Potency [4]?
Answer: 0.934 µM (active)

Question: What about the Potency [5] of the same molecule?
Answer: 1.05 µM (active)

Question: And the Potency [6]?
Answer: 4.68 µM (active)

Question: And the Potency [7]?
Answer: 4.17 µM (active)

Question: And the Potency [8]?
Answer: 2.35 µM (active)

Question: What about the Potency [9] of the same molecule?
Answer: 2.63 µM (active)

Question: Which results are given for `N#CN1CCC[C@@H](n2nc(-c3ccc(Oc4ccc(F)cc4F)cc3)c(C(N)=O)c2N)C1`?
Answer: activation [1]: -16.1%; Potency [2]: inactive; Potency [3]: inactive; viability [10]: 107%; Potency [9]: inactive

Question: Which results are given for `O=C(CC12CC3CC(CC(C3)C1)C2)Nc1cccc2nc(NCCNCCO)ccc12`?
Answer: activation [1]: 11.8% and 6.68%; Potency [2]: inactive; Potency [3]: inactive; viability [10]: 114%; Potency [8]: inactive

Question: What does the source list for `COc1cc2c(Oc3ccc4[nH]c(C)cc4c3F)ncnc2cc1OCCCN1CCCC1`?
Answer: Potency [1]: 24.3 µM (active) and 23.9 µM (active); Potency [2]: inactive; Potency [3]: inactive; Potency [4]: 13.2 µM (active); Potency [5]: 18.6 µM (active); Potency [6]: 11.8 µM (active); Potency [7]: 16.6 µM (active); Potency [8]: 20.9 µM (active); Potency [9]: 10.5 µM (active)

Question: Which activation [1] does the source give for `CC(C)[C@@H](CS(=O)(=O)C(C)C)N1C(=O)[C@@](C)(CC(=O)O)C[C@H](c2cccc(Cl)c2)[C@H]1c1ccc(Cl)cc1` here?
Answer: 0.955% and -3.88%

Question: What about the Potency [2] of the same molecule?
Answer: inactive

Question: And the Potency [3]?
Answer: inactive

Question: What about the Potency [4] of the same molecule?
Answer: 2.35 µM (active)

Question: What about the Potency [5] of the same molecule?
Answer: 1.86 µM (active)

Question: And the Potency [6]?
Answer: 1.66 µM (active)

Question: What about the Potency [7] of the same molecule?
Answer: 1.86 µM (active)

Question: What about the Potency [8] of the same molecule?
Answer: 2.35 µM (active)

Question: What about the Potency [9] of the same molecule?
Answer: 2.35 µM (active)

Question: Which results are given for `Clc1ccc(C2(c3ccc(-c4cn[nH]c4)cc3)CCNCC2)cc1`?
Answer: activation [1]: -10.3% and 1.79%; Potency [2]: inactive; Potency [3]: inactive; Potency [4]: 18.6 µM (active); Potency [5]: 4.17 µM (active); Potency [6]: 5.25 µM (active); Potency [7]: 18.6 µM (active); Potency [8]: 18.6 µM (active); Potency [9]: 20.9 µM (active)

Question: For `CCn1nc(C2CCN(C(=O)CCO)CC2)nc1-c1cnc(N)c(-c2nnc(C(C)(C)C)o2)n1`, which activation [1] is on record?
Answer: 6.33%

Question: And the Potency [2]?
Answer: inactive

Question: And the Potency [3]?
Answer: inactive

Question: What about the Potency [4] of the same molecule?
Answer: 1.18 µM (active)

Question: What about the Potency [5] of the same molecule?
Answer: 5.9 µM (active)

Question: What about the Potency [6] of the same molecule?
Answer: 16.6 µM (active)

Question: What about the Potency [7] of the same molecule?
Answer: 5.9 µM (active)

Question: With `Nc1nc(Nc2ccc(S(N)(=O)=O)cc2)nn1C(=O)c1c(F)cccc1F` as the molecule, how does the Potency [1] read?
Answer: 24.3 µM (active) and 9.53 µM (active)

Question: What about the Potency [2] of the same molecule?
Answer: inactive

Question: And the Potency [3]?
Answer: inactive

Question: What about the Potency [4] of the same molecule?
Answer: 2.95 µM (active)

Question: And the Potency [5]?
Answer: 1.66 µM (active)

Question: What about the Potency [6] of the same molecule?
Answer: 2.95 µM (active)

Question: What about the Potency [7] of the same molecule?
Answer: 2.09 µM (active)

Question: What about the Potency [8] of the same molecule?
Answer: 2.35 µM (active)

Question: And the Potency [9]?
Answer: 3.72 µM (active)

Question: Which Potency [1] does the source give for `COc1ccc(CNc2nc(N(CCO)CCO)nc3c2ncn3C(C)C)cc1` here?
Answer: 8.49 µM (active)

Question: What about the Potency [2] of the same molecule?
Answer: inactive

Question: What about the Potency [3] of the same molecule?
Answer: inactive

Question: And the Potency [4]?
Answer: 8.33 µM (active)

Question: What about the Potency [5] of the same molecule?
Answer: 6.61 µM (active)

Question: And the Potency [6]?
Answer: 7.42 µM (active)

Question: What about the Potency [7] of the same molecule?
Answer: 7.42 µM (active)

Question: What about the Potency [8] of the same molecule?
Answer: 3.32 µM (active)

Question: What about the Potency [9] of the same molecule?
Answer: 5.9 µM (active)
